Hit rate of the full screen: of about 370,000 compounds, about 1,600 (0.43%) were called active. Cut-off read from the data, not from the text of the source: active = inhibition above about 24%; inactive = the rest. This excerpt belongs to a sample that is enriched for actives.
These molecules were tested against Major prion protein (Homo sapiens) (UniProt P04156) (assay: inhibitors of human cell surface prion protein PrPC, primary screen, cell-based, TR-FRET (AID 720596; note: 0% = median of the test wells and 100% = reference compound wells)). Conditions: TR-FRET read-out, at 13.8 µM, hits give high values.

Q: How did the inhibition turn out when `CC(=O)N1C[C@@H](CO)[C@@H](N(C)C(=O)c2ccco2)C[C@H]1c1ccccc1` was run?
A: -3.63% (inactive)

Q: With `COC(=O)CSc1nc(C2CC2)nc2ccccc12` as the molecule, how does the inhibition read?
A: 34% (active)

Q: With `COc1ccc2c(CC(=O)OCC(=O)Nc3ccccc3[N+](=O)[O-])coc2c1` as the molecule, how does the inhibition read?
A: -12.7% (inactive)

Q: How did the inhibition turn out when `Cc1ccc(Oc2cnn(-c3ccccc3)c(=O)c2Br)cc1` was run?
A: 32.8% (active)

Q: With `CNC(=O)C1CN(C(=O)c2cccc(S(=O)(=O)N3CCc4ccccc43)c2)c2ccccc2O1` (centres undefined) as the molecule, how does the inhibition read?
A: 4.01% (inactive)

Q: For `O=C(COc1ccc2ccc(=O)oc2c1)NCC(O)c1ccccc1` (centres undefined), which inhibition is on record?
A: -8.2% (inactive)

Q: How did the inhibition turn out when `CCN(C(=O)[C@@H](C1CC1)[C@@H](O)c1ccc2ccccc2c1)c1ccccc1` was run?
A: -3.85% (inactive)

Q: How did the inhibition turn out when `CC(=O)c1ccc(NC(=O)c2sc3nc4n(c(=O)c3c2C)CCCCC4)cc1` was run?
A: 7.05% (inactive)

Q: For `CCc1nc(SCC(=O)NNC(=O)c2ccc(C)cc2)c2ccccc2n1`, which inhibition is on record?
A: 97.6% (active)

Q: `COc1cc2c(cc1OC)C(=O)NCC(C)(C)O2` was tested. Which inhibition did it give?
A: 6.88% (inactive)

Q: How did the inhibition turn out when `Cc1c(C)n2c(SCC(=O)N3CCCC3)nnc2[nH]c1=O` was run?
A: -1.9% (inactive)

Q: For `CC1(C(=O)NS(=O)(=O)Cc2cccc(Cl)c2)CCN1C(=O)Cc1ccc(Cl)cc1Cl` (centres undefined), which inhibition is on record?
A: 1.42% (inactive)

Q: Which inhibition does the source give for `O=C(NNC(=O)C(O)c1ccccc1)NC1CCCCC1` (centres undefined) here?
A: 5.45% (inactive)

Q: For `CCN(CC(=O)NCc1ccc(Cl)cc1)C(=O)CSc1ccccc1`, which inhibition is on record?
A: 9.76% (inactive)

Q: For `CCCCNC(=O)c1onc(CSc2cccc(OC)c2)c1C(=O)O`, which inhibition is on record?
A: 0.43% (inactive)

Q: `CCCN(C(=O)CSc1nnc(N)s1)c1c(N)n(Cc2ccccc2)c(=O)[nH]c1=O` was tested. Which inhibition did it give?
A: -0.1% (inactive)

Q: For `O=C(/C(=N\O)n1cncn1)c1ccc(Br)cc1Br`, which inhibition is on record?
A: -3.03% (inactive)

Q: With `CCOC(=O)c1c(C)[nH]c(=S)c(C#N)c1-c1ccccc1` as the molecule, how does the inhibition read?
A: 36.6% (active)

Q: With `CCCCCCCCn1c2c(c(=N)c3c1CCC3)CCCC2` as the molecule, how does the inhibition read?
A: 34.1% (active)

Q: For `CC(C)c1ccc(S(=O)(=O)N2CCN(C(=O)CN3C(=O)NC(C)(c4ccccc4)C3=O)CC2)cc1` (centres undefined), which inhibition is on record?
A: -0.25% (inactive)

Q: How did the inhibition turn out when `CCNC(=O)Nc1ccc(S(=O)(=O)Nc2cnc(C)nc2C)cc1` was run?
A: -5.43% (inactive)

Q: With `O=C(COC(=O)c1ccccc1SCC(=O)NC1CCCCC1)NC1CCCCC1` as the molecule, how does the inhibition read?
A: 52.2% (active)

Q: Which inhibition does the source give for `CCC(C)(O)C(=O)OC1C(=O)OC2CC3C(C)=CC(=O)C(O)C3(C)C3C4(O)OCC23C1C(C)C4O` (centres undefined) here?
A: 83.1% (active)

Q: How did the inhibition turn out when `Cc1ccc(Sc2ccc(NC(=O)c3ccc(F)cc3)cc2C#N)cc1` was run?
A: -3.85% (inactive)

Q: How did the inhibition turn out when `CCCCCn1nnnc1-c1nc2cc3ccccc3cc2[nH]c1=O` was run?
A: -2.3% (inactive)

Q: How did the inhibition turn out when `CCCCCCCCCCCCn1ccc(=N)cc1` was run?
A: 34.3% (active)

Q: With `CCN(CC)c1ccc(S(=O)(=O)N2CCOCC2)cc1NC(=O)CSc1cccc[n+]1[O-]` as the molecule, how does the inhibition read?
A: -5.4% (inactive)

Q: With `CN(C(=O)CSc1nc(C2CC2)nc2ccccc12)c1nc(-c2ccccc2)cs1` as the molecule, how does the inhibition read?
A: -2.06% (inactive)

Q: How did the inhibition turn out when `Cc1[nH]c(C)c(S(=O)(=O)N2CCC(C)CC2)c1C(=O)N1CCCC1` was run?
A: -7.7% (inactive)

Q: With `CC1(C)CC(=O)C(C=NCc2cccnc2)=C(O)C1` as the molecule, how does the inhibition read?
A: 6.76% (inactive)

Q: With `CCCn1c(=S)[nH]c2ccc(C(F)(F)F)cc21` as the molecule, how does the inhibition read?
A: 12.2% (inactive)

Q: With `Cc1ccc(-c2nc3ccccc3c(=O)n2-c2ccc(Br)cn2)cc1` as the molecule, how does the inhibition read?
A: 0.03% (inactive)

Q: `Cc1cccc(C(=O)Nc2c(-c3ccc(F)cc3)nc3ncccn23)c1` was tested. Which inhibition did it give?
A: 0.67% (inactive)

Q: For `CCC(C)NC(=O)N[C@@H](CCSC)C(=O)O` (some centres undefined), which inhibition is on record?
A: -4.34% (inactive)

Q: For `CN(CCc1ccccc1)C(=O)c1cccc(NC(=O)Cc2ccc([N+](=O)[O-])cc2)c1`, which inhibition is on record?
A: -2.03% (inactive)

Q: `COc1ccc(NC(=O)CN(C)C(=O)c2cc(C3CC3)nn2-c2ccccc2)cc1` was tested. Which inhibition did it give?
A: 10.2% (inactive)

Q: For `O=C(Nc1c(Cl)c(C2CC2)nn1-c1ccccc1)C(Cl)(Cl)Cl`, which inhibition is on record?
A: 1.29% (inactive)

Q: How did the inhibition turn out when `COc1cc(-n2c(=S)[nH]c3ccc(C)cc3c2=O)c(Cl)cc1Cl` was run?
A: 41% (active)

Q: Which inhibition does the source give for `O=c1[nH]c(=O)n(Cc2ccco2)c2c1C(C(F)(F)F)(C(F)(F)F)N=C(c1ccco1)N2` here?
A: -1.08% (inactive)

Q: With `Cc1ccc(SCC(=O)NNC(=O)c2ccc(S(C)(=O)=O)cc2)cc1` as the molecule, how does the inhibition read?
A: -1.94% (inactive)

Q: `C[C@H]1CN([C@@H](C)CO)C(=O)c2cc(C3=CCCCC3)cnc2O[C@@H]1CN(C)C(=O)Cc1ccccc1` was tested. Which inhibition did it give?
A: -9.73% (inactive)

Q: With `C[C@H]1CN([C@@H](C)CO)C(=O)CCCn2cc(nn2)CO[C@@H]1CN(C)S(=O)(=O)c1cccs1` as the molecule, how does the inhibition read?
A: 6.24% (inactive)

Q: `NC(=O)C1CCN(Cc2nc3c(Br)cc(Br)cc3c(=O)[nH]2)CC1` was tested. Which inhibition did it give?
A: 28.2% (active)

Q: Which inhibition does the source give for `Cc1nc(CC(=O)NNS(=O)(=O)c2ccc(F)c(Cl)c2)cs1` here?
A: -3.65% (inactive)

Q: With `CC(=O)c1ccc(S(=O)(=O)N(C)CCCC(=O)N(C)Cc2ccccc2F)cc1` as the molecule, how does the inhibition read?
A: 3.84% (inactive)

Q: With `CC(=O)c1sc2nc(SCC(=O)N3CCCCC3)[nH]c(=O)c2c1C` as the molecule, how does the inhibition read?
A: 34.2% (active)

Q: `CC1CC1C(=O)OCC(=O)Nc1cccc(F)c1` (centres undefined) was tested. Which inhibition did it give?
A: -3.56% (inactive)

Q: How did the inhibition turn out when `Cc1ccc(Cl)cc1NC(=O)C1CCN(S(C)(=O)=O)CC1` was run?
A: 4.88% (inactive)

Q: Which inhibition does the source give for `C=CCn1c(SCC(=O)c2c(N)n(C)c(=O)n(C)c2=O)nc2sc(CC)cc2c1=O` here?
A: 2.42% (inactive)

Q: How did the inhibition turn out when `COC(=O)Cc1nc2c(N)nc(N)nc2[nH]c1=O` was run?
A: 4.68% (inactive)

Q: `CN(C)C(=O)CCc1ccc2c3c([nH]c2c1)[C@]1(C)[C@@H](C(=O)N2CCCCC2)C[C@H](CC(=O)NCCC2=CCCCC2)C(=O)N1CC3` was tested. Which inhibition did it give?
A: -3.09% (inactive)

Q: With `c1ccc(-n2ncc(-c3nn[nH]n3)n2)cc1` as the molecule, how does the inhibition read?
A: 1.91% (inactive)

Q: For `CCOc1ccc(CCNC(=O)C2CCN(c3ccc(N4CCOCC4)nn3)CC2)cc1OCC`, which inhibition is on record?
A: -16.1% (inactive)

Q: How did the inhibition turn out when `COc1ccc(C(=O)Cn2nnc(-c3ccc(N4CCOCC4)cc3)n2)cc1OC` was run?
A: 2.45% (inactive)

Q: For `COC(=O)[C@]12C[C@H](CC(=O)NCc3ccc(C)o3)C(=O)N(CCC3=CCCCC3)C1=C[C@H](C(C)(C)C)O[C@@H]2C`, which inhibition is on record?
A: 7.81% (inactive)

Q: Which inhibition does the source give for `N#Cc1c(-c2ccc(F)cc2)cc(C2CC2)nc1SCC(=O)c1cccs1` here?
A: 8.6% (inactive)

Q: Which inhibition does the source give for `O=C(Cc1ccccc1)Nc1cccc(NC(=O)c2ccccc2)c1` here?
A: 30.2% (active)

Q: How did the inhibition turn out when `CSc1ncccc1C(=O)NCc1ccccc1Cl` was run?
A: -4.63% (inactive)

Q: How did the inhibition turn out when `C=CCN1C(=O)C2(C(C(=O)OCC)=C(N)Oc3c2c(=O)oc2ccccc32)c2ccccc21` (centres undefined) was run?
A: 8.11% (inactive)

— PubChem BioAssay AID720596 (The Scripps Research Institute Molecular Screening Center, 2013)
